# Most compounds without a hit are left out; they make up all but 0.4% or so of the library.
# AID inhibitor = blocks human AID cytidine deaminase activity; AID 1347428; AID deamination FRET fluorescence, UDG-coupled, 4 h; hit rate 0.32% among 91,000; Potency, µM (series often up to 115 µM), actives largely listed as inhibitors; Q9GZX7; also: nearly all actives have a fitted effect of over 25% in size
# Target sequence (Q9GZX7 whole entry, looked up): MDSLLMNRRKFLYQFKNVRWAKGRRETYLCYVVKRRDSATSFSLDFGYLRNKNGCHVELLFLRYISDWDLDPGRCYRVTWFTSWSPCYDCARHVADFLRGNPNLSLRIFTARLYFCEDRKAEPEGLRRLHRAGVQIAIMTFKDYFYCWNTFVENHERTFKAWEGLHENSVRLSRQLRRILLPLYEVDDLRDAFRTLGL
# UDG counter = blocks uracil-DNA glycosylase in AID counter-screen | FRET deamination/UDG coupled assay, UDG read, 4 h | Potency, µM (top dose mostly 115 µM), usual class: inhibitors | hit rate 0.14% among 91,000; also: nearly all actives have a fitted effect of over 65% in size
# Hits are given with their value; - = inactive; ? = inconclusive; ! = not active in a repeat. Calls follow the shape of the dose curve; as a rule, active = well fitted curve in the direction sought with a large enough effect; inconclusive = small, poorly fitted or top-dose-only effect, or another doubt; inactive = no such curve, though single readings can be large; an effect the other way counts as inactive or inconclusive.
SMILES,AID inhibitor,UDG counter
Clc1cccc(CSc2cccc3cccnc23)c1,25.1µM,-
CC(=O)N1CCc2c(sc3c2c(=O)n(Cc2ccccc2)c(=O)n3Cc2ccc(Cl)cc2)C1,-,-
CCOc1ccc(-n2c(SCc3nc(-c4ccccc4C)no3)nnc2-c2ccccc2)cc1,-,-
N#Cc1ccc(C(=O)OCC(=O)c2ccc3c(c2)OCCO3)cc1,-,-
Cc1cccc(NC(=O)C(C#N)C(=O)CC(C)C)c1 (configuration not stated),-,-
COc1ccc(-c2noc(CSc3nnc(-c4ccccc4)n3C)n2)cc1,-,-
Clc1cccc(CSc2nc3ncccc3o2)c1,-,-
O=Cc1ccc(OCc2ccccc2Cl)cc1,-,-
Cn1c(CC(=O)Nc2ccccc2)nnc1SCC(=O)NC12CC3CC(CC(C3)C1)C2,-,-
Cc1cccc(C)c1NC(=O)c1cc(S(=O)(=O)N2CCCc3ccccc32)ccc1F,-,89.1µM
CN(CC(=O)Nc1ccccc1Br)C(=O)CCc1ncc(-c2ccc(F)cc2F)o1,-,-
CC1CCN(S(=O)(=O)c2ccc(NC(=O)C3CC(=O)N(CCc4ccc(F)cc4)C3)cc2)CC1 (configuration not stated),-,89.1µM
CC(C)C(NC(=O)c1ccccc1Cl)c1nnc(SCC(=O)c2ccccc2)n1C (configuration not stated),-,-
COC(=O)c1sc(N2C(=O)C(=O)/C(=C(/O)c3ccc(C)c(F)c3)C2c2ccccc2F)nc1C (configuration not stated),79.4µM,-
CC(=O)N1N=C(c2ccc(C)cc2)CC1c1cn(-c2ccccc2)nc1-c1cccs1 (configuration not stated),-,-
COc1ccc2nc(Nc3nc(-c4ccccc4)cc(=O)[nH]3)nc(C)c2c1,-,-
COc1ccccc1C(=O)Nc1ccc(C(=O)OCc2cc(=O)n3nc(C)sc3n2)cc1,28µM,-
CCOc1ccc(Nc2nnc(-n3nc(C)cc3C)c3ccccc23)cc1,-,79µM
CCCCC(=O)Nc1oc2c(C)cccc2c(=O)c1-c1cc(OC)c(OC)c(OC)c1,-,-
O=C(/C=C/c1ccccc1)c1ccc(-n2cc(-c3ccccc3)cc2-c2ccccc2)cc1,?,-
Cc1nc(-c2ccc(F)cc2)sc1CCNC(=O)c1ccc(C(C)(C)C)cc1,15.8µM,-
COc1cc(OC)c(N(C)C(=O)c2nn(C)c3c2CSc2ccccc2-3)cc1Cl,44.7µM,-
COc1ccc(C(=O)Nc2cccc(/C=C(/C#N)C(=O)NC3CC3)c2)cc1,-,-
COc1ccc(-c2csc(N3N=C(C)CC3c3cc(OC)c(OC)c(OC)c3)n2)cc1 (configuration not stated),?,89.1µM
COc1ccc(-c2cc(C)no2)cc1S(=O)(=O)N1CCCC(C)C1 (configuration not stated),-,-
SMILES,AID inhibitor,UDG counter
COc1cc(C(=O)CCN(C)C)cc(OC)c1OC,-,-
COc1ccc(S(=O)(=O)NCc2ccco2)cc1C(C)(C)C,-,-
COc1ccc(Cl)cc1NC(=O)CSC1=Nc2ccccc2C2=NC(CC(=O)NC3CCCCC3)C(=O)N12 (configuration not stated),32µM,-
Nc1cc(=O)[nH]c(SCc2c(F)cccc2Cl)n1,-,-
O=C(N/N=C/C1CC=CCC1)c1cccs1 (configuration not stated),-,-
CCc1ccc(CSc2nc(-c3ccccc3F)nc3c2Cc2c(CO)cnc(C)c2O3)cc1,-,-
CCOc1ccc(-c2noc(CSc3nnc(-c4ccccc4)n3-c3ccccc3)n2)cc1,-,-
COc1ccc(CNC(=O)C(C)c2ccc3cc(OC)ccc3c2)cc1 (configuration not stated),-,-
CCC(C)c1ccc(OCC(=O)Nc2cccc(-c3nc4ncccc4o3)c2)cc1 (configuration not stated),32µM,-
Cc1cccc(N(C)S(=O)(=O)c2cc(-c3cnc(C4CC4)o3)ccc2C)c1,?,79µM
COc1cccc(CNC(=O)Cn2nc(C(=O)O)c3ccccc3c2=O)c1,-,-
Cc1ccc(Cn2ccnc2SCC(=O)Nc2ccc3c(c2)OCO3)cc1,79µM,?
CCc1c(C)nc2c(Cl)cccc2c1Cl,-,-
O=C1c2ccccc2C(=O)C1(c1ccccc1)N1CCN(c2cccc(C(F)(F)F)c2)CC1,25µM,-
CCc1ccc(-n2c(=O)c3c(C)c(C(=O)N(C)C)sc3n(Cc3ccccc3F)c2=O)cc1,-,-
C=CCc1ccccc1OCCSc1nc(-c2ccc(C(C)(C)C)cc2)nc2cc(=O)[nH]n12,?,-
Cc1[nH]c2ccc(Cl)cc2c1C,-,-
COc1ccccc1OCCSc1nc(-c2ccc(C(C)(C)C)cc2)nc2cc(=O)[nH]n12,79µM,-
CCc1ccc(C2C(C(=O)c3ccc(C)cc3)=C(C(=O)OC)Nc3nnnn32)cc1 (configuration not stated),-,-
Cc1ccccc1COC(=O)c1cnccn1,-,-
CC(C)c1ccc(OCC(=O)Nc2cc(-c3nc4ncccc4o3)ccc2Cl)cc1,-,-
COc1ccc2nc(Nc3nc(C)c(CCC(C)C)c(=O)[nH]3)nc(C)c2c1,-,-
COc1ccc(OC)c(NC(=O)C2CCCN(c3ccc4nncn4n3)C2)c1 (configuration not stated),-,-
Cc1ccc(/C=C/c2onc(C)c2S(=O)(=O)N2CCC(C(=O)N3CCC(N(C)C(C)C)CC3)CC2)cc1,45µM,-
Cc1cccc(OCC(=O)Nc2nc(-c3ccc(S(=O)(=O)N4CCOCC4)cc3)cs2)c1C,-,-
SMILES,AID inhibitor,UDG counter
CCOC(=O)c1c(C)oc2nc(C)nc(N3CCN(c4ccccc4)CC3)c12,-,-
CC(=O)c1ccc(N2CCN(C(=O)C3CCN(S(=O)(=O)c4c(C)noc4/C=C/c4ccc(C)cc4)CC3)CC2)cc1,-,-
CCOc1ccccc1OCCCn1c(-c2ccc(Cl)cc2)nc2ccccc2c1=O,-,-
COc1cc(NC(=O)CC(c2ccc(C)cc2)N2Cc3ccccc3C2=O)cc(OC)c1 (configuration not stated),45µM,-
Cc1ccc(NC(=O)c2cc(S(=O)(=O)N3CCCc4ccccc43)ccc2F)cc1F,-,?
O=C(CSc1nccn1-c1ccc(Cl)cc1)Nc1ccc(Cl)c(Cl)c1,-,-
Cc1ccc(CNC(=O)C2CCCN(c3nc4ccccc4n4cccc34)C2)cc1 (configuration not stated),79µM,-
C#CCNC(=O)c1cccc(C(N)=O)c1,-,-
COc1ccc(N2CCN(C(=O)c3cc4c(-c5ccccc5F)nn(C)c4s3)CC2)cc1,?,-
O=C(C1CC1)N(Cc1ccc2c(c1)CN(S(=O)(=O)c1cc(F)ccc1F)CCO2)c1ccccc1,-,89.1µM
CCc1ccc(NC(=O)c2oc3c(c2C)-c2[nH]ncc2CC3)cc1,?,-
Cc1ccc(S(=O)(=O)N2CCCC2c2nc3ccccc3[nH]2)cc1C (configuration not stated),-,-
Cc1ccc(-n2[nH]c(CSc3nnnn3-c3ccccc3)cc2=O)cc1,-,89µM
Cc1nc(-c2ccc(F)cc2)sc1CCNC(=O)c1ccccc1,-,-
COc1cn(-c2ccccc2)nc1C(=O)OC(C)C(=O)NC1CCCC1 (configuration not stated),-,-
CCC(Sc1nc2c(sc3ccccc32)c(=O)n1CCc1ccc(OC)c(OC)c1)C(=O)N(CC)CC (configuration not stated),32µM,-
COc1ccc(-c2nc3ccccc3n2Cc2ccc(Cl)cc2)cc1,45µM,?
COc1ccc(N2CCN(C(=O)Cn3ncc4c3-c3cc(C)ccc3OC4)CC2)cc1,-,-
CCc1ccc(NS(=O)(=O)c2cc(-c3cnc(C4CC4)o3)ccc2C)cc1,-,-
COc1ccc(-c2c(C(=O)O)sc3c2NC(=O)CC32C(=O)N(C)c3c(C)cccc32)cc1 (configuration not stated),-,-
O=C(c1cccn2c(=O)c3cc(Cl)ccc3nc12)N1CCN(c2ccccc2F)CC1,-,79.4µM
